VACV mCherry inh – qHTS for Stage-Specific Inhibitors of Vaccinia Orthopoxvirus: mCherry Reporter Primary qHTS; Vaccinia virus mCherry reporter infection, fluorescence; actives 0.63% (n = 310,000); Potency, µM (top dose mostly 36.5 µM), inactives show at the highest dose activity change, negative = inhibition, actives largely listed as inhibitors; calls by dose curve; tested in A549 cells; also: potency is read from the fitted curve at half-maximal effect; nearly all actives have a fitted effect of over 35% in size
FMDV inh – High Throughput Screening for Foot and Mouth Disease Virus Antivirals. FMDV antiviral cell-based qHTS. Potency, µM (highest dose often 57.9 µM), for the others: top-dose activity change, negative = inhibition, actives largely listed as inhibitors. actives 1.2% (n = 410,000). AID 1159524, 2015; calls by dose curve; tested in HEK293T cells; also: read-out not given here; potency is read from the fitted curve at half-maximal effect; nearly all actives have a fitted effect of over 45% in size
Sm TGR inh – qHTS Assay for the Inhibitors of Schistosoma Mansoni Peroxiredoxins; Potency, µM (titrated, usually from 114 µM), for inactives: top-dose activity change, negative = inhibition, actives largely listed as inhibitors; purified TGR, DTNB reduction, TNB absorbance 405 nm; Schistosoma mansoni thioredoxin glutathione reductase (TGR), Q962Y6; actives 3% (n = 360,000); also: potency is read from the fitted curve at half-maximal effect; nearly all actives have a fitted effect of over 60% in size
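First, TGR (20 nM dispensed) and NADPH were mixed with compound. Second, a 15 min room-temperature incubation followed. Third, further NADPH and then DTNB were added to start the reaction. Finally, TNB absorbance was monitored kinetically.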
HCV inh – qHTS Assay for Inhibitors of Hepatitis C Virus (HCV). actives 3.4% (n = 340,000). AID 651820, 2012. Potency, µM (highest dose often 41.8 µM), for inactives: at the top dose activity change, negative = inhibition, hits mostly inhibitors. Huh7.5.1 HCVcc-Cre infection, luciferase reporter, 44 h; also: potency is read from the fitted curve at half-maximal effect
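A cell-based infection assay in which seeded cells (1,000 per well) receive test compound after 4 h, are inoculated with HCVcc-Cre at approximately 0.5 moi, and are incubated 44 h before luminescence detection.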
HCMV inh – qHTS Assay for inhibitors of the human cytomegalovirus (HCMV) | HFF cells, HCMV-luciferase reporter, 72 h; stronger effect = lower value | activity change, negative = inhibition, % at 57.5 µM | actives 4.5% (n = 410,000) | AID 1259415, 2018; in the data active = activity change below about -60%; inconclusive = no clear call, values can overlap the other calls; inactive = above about -39%
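Luciferase read-out from HCMV-luciferase-infected HFFs (MOI 1 PFU/cell) 72 h post infection at 37C; compounds added after 16 h cell attachment; activity normalized between buffer-only basal and Salinomycin (10uM) inhibitor controls.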
VACV Venus inh – qHTS for Stage-Specific Inhibitors of Vaccinia Orthopoxvirus: Venus Reporter Primary qHTS. Vaccinia virus Venus reporter expression, fluorescence. actives 0.46% (n = 330,000). Potency, µM (highest dose often 36.5 µM), for inactives: top-dose activity change, negative = inhibition, usual class: inhibitors. AID 720580, 2013; calls by dose curve; tested in A549 cells; also: potency is read from the fitted curve at half-maximal effect; nearly all actives have a fitted effect of over 30% in size
* marks the source's active call; other numbers are inactive results; [ ] = remark or other dose. The list is not random: actives were taken first. Their share in the collection is about 9.3%. Unless noted, calls follow the shape of the dose curve; as a rule, active = well fitted curve in the direction sought with a large enough effect; inconclusive = small, poorly fitted or top-dose-only effect, or another doubt; inactive = no such curve, though single readings can be large; an effect the other way counts as inactive or inconclusive. % is scaled to controls: 0 for no effect and ±100 for the full control effect.

`CCCC(=O)N1CCN(c2ccc(NC(=O)c3sc4ccccc4c3Cl)cc2)CC1` gave VACV mCherry inh inactive, FMDV inh -12%, Sm TGR inh 6%, HCV inh 0%, HCMV inh -2 and VACV Venus inh -1%.
Cc1ccc(C(=O)NCCn2cc(SCC(=O)Nc3cc(C)on3)c3ccccc32)cc1 was read as VACV mCherry inh inactive, FMDV inh -13%, Sm TGR inh -3%, HCV inh inconclusive, HCMV inh -19 and VACV Venus inh -23%.
O=C(CN1C(=O)CCC1=O)Nc1nc(-c2ccc3ccccc3c2)cs1 was read as FMDV inh 44%, Sm TGR inh -5%, HCV inh 0% and HCMV inh inconclusive.
Cc1cc(C)n2nc(C)c(-c3ccc(Cl)cc3)c2n1 was read as FMDV inh inconclusive, Sm TGR inh -18%, HCV inh 11µM* and HCMV inh -18.
Cc1ccc(C(C)C)c(OCC(=O)Nc2nc3c(s2)CCCC3)c1 was read as VACV mCherry inh -13%, FMDV inh -3%, Sm TGR inh 7%, HCMV inh -82* and VACV Venus inh 8%.
CCOc1ccc(NC2=CC(=O)CC(c3ccco3)C2)cc1 (stereo not given) was read as VACV mCherry inh -4%, FMDV inh 36%, HCV inh 2%, HCMV inh 31 and VACV Venus inh -15%.
`COc1ccc2oc(=O)c(C(=O)Nc3cccc(C(C)=O)c3)cc2c1` gave FMDV inh 45%, Sm TGR inh -8%, HCV inh -14% and HCMV inh 12.
`O=[N+]([O-])c1cccc(N/N=C/c2cc([N+](=O)[O-])ccc2O)c1` gave VACV mCherry inh -22%, FMDV inh -27%, Sm TGR inh -3%, HCV inh -19%, HCMV inh -9 and VACV Venus inh -24%.
Screening O=C(c1cn(-c2ccccc2)nc1-c1cccc(Br)c1)N1CCOCC1 returned VACV mCherry inh -4%, FMDV inh 4%, HCV inh inconclusive, HCMV inh -63* and VACV Venus inh -13%.
For O=c1[nH]c2ccc(NC(=S)NCc3ccccc3)cc2[nH]1 the results were FMDV inh -14%, Sm TGR inh 8.9µM*, HCV inh 10% and HCMV inh -30.
For COc1ccccc1C(=O)Nc1ccc(-c2cc(C(F)(F)F)nn2-c2ccccc2)cc1 the results were VACV mCherry inh inconclusive, FMDV inh inconclusive, Sm TGR inh -9%, HCMV inh -61* and VACV Venus inh -28%.
For Cc1ccc(/C=N/NS(=O)(=O)c2ccc([N+](=O)[O-])cc2)o1 the results were VACV mCherry inh -8%, FMDV inh 30%, Sm TGR inh -32%, HCV inh 7%, HCMV inh -33 and VACV Venus inh -14%.
O=C(NCc1ccccc1Cl)c1ccc(S(=O)(=O)Nc2cccc(C(F)(F)F)c2)cc1 was read as VACV mCherry inh inactive, FMDV inh 3%, Sm TGR inh 4%, HCV inh 10%, HCMV inh -66* and VACV Venus inh -6%.
CCn1nc(C)c(NC(=O)c2cnn3c(C(F)F)cc(-c4ccccc4)nc23)c1C was read as VACV mCherry inh inactive, FMDV inh inconclusive, Sm TGR inh -11%, HCV inh 14µM*, HCMV inh inconclusive and VACV Venus inh -15%.
Cc1ccc(O)c(C(CC(=O)NCc2cccnc2)c2ccccc2)c1 (stereo not given) was read as VACV mCherry inh 7%, FMDV inh -20%, HCV inh -6%, HCMV inh -19 and VACV Venus inh 2%.
`Cc1ccc(S(=O)(=O)N/N=C\c2ccc([N+](=O)[O-])o2)cc1` gave VACV mCherry inh -14%, FMDV inh 2%, Sm TGR inh 20µM*, HCV inh 13µM*, HCMV inh inconclusive and VACV Venus inh -3%.
Screening CCc1cc(=O)oc2c3c(cc(OCC(=O)NCc4ccco4)c12)OC(C)(C)CC3 returned VACV mCherry inh -7%, FMDV inh inconclusive, Sm TGR inh -1%, HCV inh 1.3µM* and VACV Venus inh 2%.
For CC(=O)c1ccc(NC(=S)NC(=O)/C=C/c2ccco2)cc1 the results were FMDV inh 39%, Sm TGR inh 20µM*, HCV inh 0% and HCMV inh 45.
`CC(=O)N1c2ccc(Cl)cc2C2OCCC2C1c1ccco1` (stereo not given) gave VACV mCherry inh -3%, FMDV inh -26%, Sm TGR inh -14%, HCV inh 10%, HCMV inh -66* and VACV Venus inh -15%.
C=CCc1ccccc1OCC(O)CN1CCN(c2ccccc2F)CC1 (stereo not given) was read as FMDV inh inconclusive, Sm TGR inh -26%, HCV inh -4%, HCMV inh 21 and VACV Venus inh -47%.
Screening COc1ccc(CCC(=O)Nc2c(-c3ccc(N(C)C)cc3)[nH][nH]c2=O)cc1 returned VACV mCherry inh 26%, FMDV inh -9%, HCMV inh -68* and VACV Venus inh -9%.
`Cc1csc2nc(COC(=O)c3cccc(NC(=O)COc4ccccc4Cl)c3)cc(=O)n12` gave VACV mCherry inh inactive, FMDV inh -24%, Sm TGR inh -2%, HCMV inh -61* and VACV Venus inh -20%.
`Clc1cccc(N2CCN(CCCN3CCN(c4ccccc4)CC3)CC2)c1` gave VACV mCherry inh inconclusive, FMDV inh -23%, HCV inh 11µM*, HCMV inh inconclusive and VACV Venus inh -8%.
Screening O=C(O)c1cccnc1SCc1cccc(Br)c1 returned FMDV inh 23%, Sm TGR inh 12%, HCV inh 7% and HCMV inh 53.
Screening CC(=O)NS(=O)(=O)c1ccc(NC(=O)[C@@H]2CCCN2S(=O)(=O)c2ccc(Cl)cc2)cc1 returned FMDV inh -18%, HCV inh 16% and HCMV inh -3.
For Cc1ccc(NC(=O)C2COc3ccccc3O2)nc1 (stereo not given) the results were FMDV inh -4%, Sm TGR inh -2%, HCV inh 21%, HCMV inh 86 and VACV Venus inh -11%.
Screening COc1ccc(-n2c(Cc3ccccc3)nnc2SCc2nc(-c3ccccc3C)no2)cc1 returned VACV mCherry inh -4%, FMDV inh 4%, Sm TGR inh 3%, HCMV inh 0 and VACV Venus inh -10%.
